# Bioassay records (PubChem BioAssay)
# cytoskel mod: modifiers of cytoskeleton assembly | HUVEC TNFa F-actin phalloidin imaging, high content | 0.18% of 91,000 active | inhibition, % at 2 µM;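 active = inhibition above the batch mean plus 3 SD and confirmed as a hit by visual image inspection, cut at about 30% in these data, passing the limit was not always enough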
# Phagocytosis inh: blocks phagocytosis by macrophages; 0.07% of 110,000 active; inhibition, % at 5 µM; J774A.1 macrophage IgG-bead phagocytosis, imaging;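 active = inhibition above the mean of the plate negative controls plus 5 SD, cut at about 13% in these data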;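 also: phagocytic index as fraction of beads internalized from green versus red external bead signal; plate controls were DMSO negative control for no effect and cytochalasin-D positive control for full effect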
# VCAM1 TNFa inh: reduces TNF alpha induced VCAM1 expression in HUVEC; HUVEC TNFa-induced VCAM-1 immunofluorescence, high-content imaging; inhibition, % at 2 µM; 0.48% of 95,000 active; AID 802;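 active = inhibition above the batch mean plus 3 SD, with images confirmed as a hit by eye, cut at about 37% in these data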;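 also: 0% = TNF-stimulated DMSO wells and 100% = unstimulated control wells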
# TNFa cytotox: toxic to HUVEC cells under TNF alpha stimulation. 0.17% of 93,000 active. cell count reduction, % at 2 µM. AID 848. HUVEC TNFalpha-stimulated, Hoechst cell count, imaging;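 active = cell count reduction exceeding the screen mean by over 5 SD, scaled to untreated wells per plate, cut at about 78% in these data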;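 also: cells counted after 24 h of TNF alpha exposure following the 1 h pretreatment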
# E-sel TNF inh: TNF alpha driven E-selectin expression inhibition | HUVEC TNFa-induced E-selectin immunofluorescence, high content | inhibition, % at 2 µM | AID 1246 | 0.71% of 120,000 active;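 active = inhibition above the batch mean plus 3 SD, and confirmed as a hit on visual image review, cut at about 43% in these data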;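 also: 0% = TNF-stimulated DMSO wells and 100% = unstimulated control wells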
# SDO1 yeast rescue: sdo1-depleted yeast growth rescue | z-score at 10 µM | S. cerevisiae sdo1-depleted JHY4D growth rescue, OD600 30 h; active compounds read high; pdr5 snq2 efflux-pump mutant strain | 0.21% of 140,000 active;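 active = z-score above 3 at both the 24 hr and the 30 hr optical density reads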;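 also: z-score against mean and SD of all compound wells on the same plate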
# sdo1 rescue conf: SDO1-depleted yeast growth rescue confirmation; 44% of 440 active; shares compounds with SDO1 yeast rescue; OD recovery (no concentration beside the values); S. cerevisiae JHY4D (SDO1-depleted) growth rescue, OD600, 30 h; active compounds read high; efflux-deficient strain, SNQ2 and PDR5 mutated;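 active = yeast growth recovered at 30 hours, either rising with dose fitted slope above 0.001 or with average optical density gain above 0.07, some results past the limit were not filed as active; inactive = growth falling with dose or no effect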;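 also: gain in OD600 from 0 h to 30 h averaged across all seven doses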
# An asterisk follows results filed as active; · = no result given. Most compounds without a hit are left out; they make up all but 1.2% or so of the library.
SMILES,cytoskel mod,Phagocytosis inh,VCAM1 TNFa inh,TNFa cytotox,E-sel TNF inh,SDO1 yeast rescue,sdo1 rescue conf
COCCN(C(=O)CSc1nnc(-c2cccc(OC)c2)n1C)c1c(N)n(Cc2ccccc2)c(=O)[nH]c1=O,·,·,·,·,-48.8,·,·
CCC1(C)Cc2ccccc2-c2nc(NCCCO)n(-c3ccccc3)c(=O)c21 (centres undefined),-16.1,-0.3,17.5,3.8,37.6,5.82*,0.074
CCN(CC)CC#CCC(OC)(c1ccccc1)c1ccccc1,·,·,·,·,14.4,·,·
COC(=O)C(C)N(C(=O)c1cccc(Cl)c1)c1c(C)cccc1C (centres undefined),-1.9,0.6,5.2,-20.0,13.0,5.56*,0.0558
C/C(=N/NC(=O)c1ccc(C)s1)c1cccc(NC(=O)COc2ccc(Cl)cc2Cl)c1,9.6,0.6,4.1,8.6,-22.4,1.65,0.0625
CCc1cccc(NC(=O)c2ccc(NS(=O)(=O)c3c(C)noc3C)cc2)c1,16.1,-0.7,8.3,-11.1,0.7,1.46,·
C=CC(=O)NCCCc1cc(C(C)(C)C)c(O)c(C(C)(C)C)c1,·,-8.1,·,·,15.3,-0.05,·
COc1ccc(C2=NOC(C(=O)Nc3cccnc3)C2)cc1 (centres undefined),-11.9,-0.9,-1.1,-2.9,12.2,3.45*,0.0384
O=C(NNS(=O)(=O)c1ccc(F)cc1)C1CCN(Cc2cccc(F)c2)CC1,·,·,·,·,-31.7,·,·
O=C(Nc1ccc2c(c1)OCO2)C1CCN(S(=O)(=O)Cc2ccccc2)CC1,-24.3,-0.5,10.1,-7.1,-11.7,0.71,·
Cc1nc(S(=O)(=O)NC2CCCCC2)c(C#N)c(C)c1Cl,5.5,·,10.3,-22.1,-2.2,0.4,·
CCOC(=O)C1CCCN(C(=O)c2ccccc2SCCOC)C1 (centres undefined),13.2,-0.1,-10.6,-23.6,21.5,1.61,0.0814*
CC(C)C1(C(C)C)OC(=O)c2ccccc21,·,-2.0,·,·,·,3.04*,0.0685
CCOc1cccc(C(=O)Nc2nc(-c3ccc(S(=O)(=O)N4CCOCC4)cc3)cs2)c1,-17.3,-4.1,-21.9,-4.8,0.3,-0.71,·
COc1cccc(C(=O)Nc2cccc(-c3nnc(-c4ccco4)o3)c2)c1,-9.6,0.6,-10.6,4.1,-8.9,4.68*,0.0462
COc1cccc(C(=O)Nc2ccc(NC(=O)C3CC3)cn2)c1,-3.4,·,-21.3,-9.3,7.3,2.36,0.0837*
Cc1ccc(Cn2c(CN3CC(C)OC(C)C3)nc3c2c(=O)n(C)c(=O)n3C)cc1 (centres undefined),-4.2,-1.0,-18.9,-8.2,-14.7,8.78*,0.0574*
Cc1ccc(OCC(=O)c2cc(C)n(C3CC3)c2C)c([N+](=O)[O-])n1,·,-10.2,·,·,·,0.38,·
Cc1ccc(S(=O)(=O)N2CC=C(c3ccc(F)cc3)CC2)cc1,·,·,·,·,·,7.12*,0.0304
COc1ccc(/C=N/NC(=O)CCSc2nc3ccccc3s2)cc1,·,1.4,·,·,·,-0.79,·
Cn1c(SCc2ccccc2)nnc1-c1ccncc1,19.6,-0.5,-10.5,-10.7,·,0.91,·
COc1ccc(S(=O)(=O)N2CCCC(C(=O)O)C2)cc1 (centres undefined),4.4,·,-6.9,51.2,4.0,2.1,0.0457
CN1CCN(Cc2nc3c(c(=O)n(C)c(=O)n3C)n2CCCc2ccccc2)CC1,18.4,·,1.3,-0.6,-6.5,11.3*,0.129*
CCOC(=O)c1[nH]c(C=O)c(C(=O)OCC)c1C,·,·,·,·,15.3,·,·
COc1ccc(-c2csc3[nH]c(=S)n(-c4ccccc4)c(=O)c23)cc1OC,·,-8.0,·,·,·,0.61,·
SMILES,cytoskel mod,Phagocytosis inh,VCAM1 TNFa inh,TNFa cytotox,E-sel TNF inh,SDO1 yeast rescue,sdo1 rescue conf
COCCNC(=O)CSc1nc2nn(-c3ccccc3)c(=O)c-2c2n1CCCCC2,·,·,·,·,-13.4,·,·
CC(OC(=O)c1cc(=O)[nH]c2ccccc12)C(=O)c1ccccc1 (centres undefined),·,·,·,·,-23.4,·,·
CC(C(=O)Nc1cccnc1)N1C(=O)c2ccccc2C1=O (centres undefined),40.5,0.7,13.1,-40.2,·,4.06*,0.0876*
COc1ccc(CC2(C)OC(c3ccccc3)=NN2C(C)=O)cc1 (centres undefined),·,4.1,·,·,-27.4,-0.31,·
CC1Cc2cc(/C(O)=C3/C(=O)C(=O)N(CCCn4ccnc4)C3c3ccco3)ccc2O1 (centres undefined),2.9,-1.4,8.1,-17.4,0.8,0.25,·
CSc1ncccc1C(=O)Nc1ccc(S(=O)(=O)Nc2nccs2)cc1,·,-3.4,·,·,·,-0.05,·
C[n+]1ccccc1COc1ccc(C(C)(C)C)cc1,·,-4.9,·,·,-9.2,0.13,·
NC(=O)CCn1nc(-c2ccc(Cl)cc2)c2ccccc2c1=O,16.9,-0.6,-1.1,-13.2,-8.5,4.26*,0.0766*
CCOC(=O)c1nnn(-c2nonc2N)c1CN1CCc2ccccc2C1,2.5,0.5,5.3,-0.4,-9.0,11.2*,0.106*
Cc1c(Nc2ccc3nonc3c2[N+](=O)[O-])c(=O)n(-c2ccccc2)n1C,·,·,·,·,0.2,·,·
COc1ccc(OC)c(NC(=S)NCCN2CCOCC2)c1,·,-3.0,·,·,·,3.88*,0.037
N#Cc1cnn2cc(-c3ncc(C(F)(F)F)cc3Cl)cnc12,30.8,-0.4,13.0,-20.5,3.8,7.35*,0.0777*
CCN=C1S/C(=C\c2cn(CC)c3ccccc23)C(=O)N1CC,·,-2.8,·,·,·,7.89*,0.0918*
COc1cc(/C=N/NC(=O)CN2CCCCC2)ccc1OCc1ccccc1,·,·,·,·,-33.4,-0.04,·
CCOc1cc(C(=O)Nc2ccc3c4c(cccc24)C(=O)N3CC)cc(OCC)c1OCC,-17.8,-0.4,15.1,6.1,-19.2,-0.37,·
N#Cc1c(C(F)(F)F)cc(-c2ccccc2)nc1SCC(=O)Nc1sc2c(c1C#N)CCC2,29.8,·,-7.5,-26.8,·,1.54,0.0934*
Cc1nc(CS(=O)(=O)c2ccccc2)cc(N2CCOCC2)n1,-7.6,-0.1,0.4,-26.2,-38.9,12*,0.0688*
CC1(C)NC(=O)N(CC(O)CN2C(=O)NC(C)(C)C2=O)C1=O,31.4,0.1,-12.2,-5.6,-36.3,9.05*,0.133*
Cc1nc(SC(C(=O)c2ccccc2)c2ccccc2)nc2ccccc12 (centres undefined),·,-4.1,·,·,6.5,-0.62,·
CCOC(=O)c1cccc(NC(=O)CSc2nnc(COc3ccccc3C)o2)c1,-44.6,-0.2,16.9,-5.1,10.6,1.25,0.054
O=C1CSC(c2ccccn2)N1c1ccccc1 (centres undefined),21.9,·,-33.8,-1.4,·,4.1*,0.0797*
CCOC(=O)C1CCCN(C(=O)CSc2ccccc2)C1 (centres undefined),·,0.5,·,·,·,-0.14,·
CCOC(=O)/C=C1\SCC(=O)N1CC(=O)NC12CC3CC(CC(C3)C1)C2,-4.5,-0.5,-1.8,-19.0,-7.7,14*,0.0837*
Cc1cc(NC(=O)c2noc3c2CCc2ccccc2-3)n(-c2ccccc2)n1,·,-0.3,·,·,-5.7,9.63*,0.0829*
O=C1N(c2ccccc2)C2CS(=O)(=O)CC2N1c1ccc(Br)cc1 (centres undefined),-0.1,-1.6,4.3,4.8,99.7*,-0.08,·
Cc1ccc(-n2[nH]c(C)c(C=Nc3cc(C)ccn3)c2=O)cc1,7.5,-0.3,15.7,-13.9,1.8,9.38*,0.0704*
Cn1c(NC(=O)c2ccccc2)cc(=O)n(C)c1=O,3.6,-0.5,4.5,-10.0,·,1.39,·
COc1ccc(-c2nc3nc(C)cc(C)n3n2)cc1,13.2,-1.0,10.4,-22.7,-0.3,12.6*,0.063
O=C(NC(=S)NCCCN1CCOCC1)c1cccc2ccccc12,·,·,·,·,7.3,·,·
